Screens deposited in PubChem by National Center for Advancing Translational Sciences (NCATS).
This is a sample that favours compounds with a hit; in the whole collection about 7.4% have one here.
SMN2 splice up: SMN2 splice variant enhancement | HEK293 SMN2-luciferase splicing reporter, luminescence, 30-36 h | Potency, µM (highest dose often 46.1 µM), inactives show top-dose activity change, positive = activation, hits mostly activators | 2.8% of 210,000 active; also: % of control where 0% means no effect; nearly all actives have a fitted effect of over 55% in size
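qHTS luciferase splicing reporter: luminescence rises when SMN2 exon 7 is included in transfected HEK293 cells. Compound exposure lasted 30-36 h at 37C, with 4.5 mM final sodium butyrate as control, followed by a ONE-Glo read.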
p53 reactivation: restores transcriptional activity of mutant p53; Potency, µM (titrated, usually from 92.2 µM), inactives show at the highest dose activity change, positive = activation, hits mostly activators; H1299 p53-A138V BP100-luciferase reporter, luminescence, 24 h; 0.063% of 320,000 active; also: % of control where 0% means no effect; nearly all actives have a fitted effect of over 45% in size
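p53-null H1299 cells stably carrying temperature-sensitive p53-A138V and a BP100-luciferase reporter were pinned with compounds (4-point, 1:5 series) and held 24 hrs at 37 deg C. Luminescence was read 10 min after detection reagent.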
FLuc counter: firefly luciferase modulation, counter-screen for miR-21 project | P08659 | purified FLuc, Km substrates, luminescence inhibition | Potency, µM (top dose mostly 57.5 µM), inactives show at the top dose activity change, negative = inhibition, most hits filed as inhibitors | 6.9% of 360,000 active;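 also: plate controls were vehicle for no effect and reference inhibitor for full effect; nearly all actives have a fitted effect of over 55% in size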
Target sequence (P08659 whole entry, looked up): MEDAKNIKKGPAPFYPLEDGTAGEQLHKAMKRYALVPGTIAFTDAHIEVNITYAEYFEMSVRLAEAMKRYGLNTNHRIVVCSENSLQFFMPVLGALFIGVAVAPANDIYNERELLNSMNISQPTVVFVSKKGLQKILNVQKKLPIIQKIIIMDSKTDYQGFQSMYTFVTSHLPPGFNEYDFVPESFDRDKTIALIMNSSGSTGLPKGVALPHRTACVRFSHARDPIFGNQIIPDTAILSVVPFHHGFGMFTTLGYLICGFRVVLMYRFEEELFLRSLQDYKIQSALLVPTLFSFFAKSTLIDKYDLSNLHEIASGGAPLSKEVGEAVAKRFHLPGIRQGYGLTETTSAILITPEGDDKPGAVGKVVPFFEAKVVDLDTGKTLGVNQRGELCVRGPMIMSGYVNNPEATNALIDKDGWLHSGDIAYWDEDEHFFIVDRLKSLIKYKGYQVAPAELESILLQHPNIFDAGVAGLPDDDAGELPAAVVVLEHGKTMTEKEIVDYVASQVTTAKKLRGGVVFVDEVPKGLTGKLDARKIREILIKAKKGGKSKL
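Purified P. pyralis luciferase (10nM final) with 10uM D-luciferin and 10uM ATP (Km levels) in 50mM Tris acetate pH 7.5, 10mM Mg acetate, 0.01% Tween-20, 0.05% BSA; qHTS 6-point titration, ~60 µM downward; luminescence read.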
Rab9 prom act: activators of Rab9 promoter; Potency, µM (highest dose often 9.22 µM), inactives show at the highest dose activation, negative = inhibition, hits mostly activators; 2.8% of 320,000 active; Huh7 Rab9 promoter-luciferase reporter, luminescence, 24 h; also: % of control where 0% means no effect; nearly all actives have a fitted effect of over 60% in size
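Measured in stably transfected Huh7 cells bearing a Rab9 promoter–luciferase construct: 24 h compound treatment at 37 °C, followed by luminescence detection.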
ELG1 genotoxic: induces genotoxicity in HEK293T cells with luciferase-tagged ELG1 | HEK293T ELG1-luciferase reporter, luminescence, 16 h | 1.3% of 330,000 active | Potency, µM (titrated, usually from 46 µM), inactives show at the top dose activity change, positive = activation, hits mostly activators; also: % of control where 0% means no effect; nearly all actives have a fitted effect of over 60% in size
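HEK293T cells expressing luciferase-tagged ELG1 were exposed to compound or DMSO vehicle for 16 hr at 37 °C and 5% CO2. Luciferase activity was then measured with ONE-Glo after 30 min at room temperature.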
NPC1 prom act: activators of NPC1 promoter; AID 485313; 2.4% of 320,000 active; Potency, µM (titrated, usually from 9.22 µM), without a hit: top-dose activation, actives largely listed as activators; Huh7 NPC1 promoter luciferase reporter, 24 h; also: % of control where 0% means no effect; nearly all actives have a fitted effect of over 60% in size
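Luminescence from an NPC1 promoter-driven luciferase reporter in stably transfected Huh7 cells was measured after 24 h compound treatment at 37 °C, followed by 10 min ambient incubation with luciferase detection reagent.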
* marks the source's active call; other numbers are inactive results; ? = inconclusive; nt = no result shown; [ ] = another dose, or the depositor's remark. Calls follow the shape of the dose curve; as a rule, active = well fitted curve in the direction sought with a large enough effect; inconclusive = small, poorly fitted or top-dose-only effect, or another doubt; inactive = no such curve, though single readings can be large; an effect the other way counts as inactive or inconclusive. Potency is read from the fitted curve at half-maximal effect.

SMILES	SMN2 splice up	p53 reactivation	FLuc counter	Rab9 prom act	ELG1 genotoxic	NPC1 prom act
O=C(Nc1cc2c(oc1=O)CCCC2=O)c1ccccc1	12.7%	9.1%	-9.2%	-3.9%	0.6%	-2.7%
CN(C)c1ccc(CNC(=O)C2(C)C=CCN2C(=O)c2ccccc2)cc1 (centres undefined)	15.8µM*	nt	nt	nt	nt	nt
COC(=O)c1nnc(C(=O)NCc2ccccc2)c2[nH]c3ccc(OC)cc3c12	6.4%	nt	nt	nt	nt	nt
Cc1cc(N/N=C/c2ccccc2)nc(N)n1	nt	15.7%	16.9µM*	27.4%	?	27.5%
CCOc1ccc(N(C)C(=O)CCc2nnc3ccc(NCc4ccco4)nn23)cc1	nt	8.7%	-0.4%	-1.9%	7.6%	-4.7%
COc1ccc(OCc2cccc(C(=O)Nc3cc(C)on3)c2)cc1	0.199µM*	nt	3.79µM*	0.1µM*	?	0.1µM*
CCc1ccc(NC(=O)CC2C(=O)N(c3ccc(OC)cc3)C(=O)N2Cc2ccc(OC)cc2)cc1 (centres undefined)	nt	nt	-6.9%	nt	nt	nt
COc1ccc(CNC(=O)C2COc3ccccc3O2)cc1 (centres undefined)	12.6µM*	?	?	?	13.6%	?
COc1ccc(-c2cc(C(=O)NN3CCOCC3)c3ccccc3n2)cc1OC	nt	nt	?	3.0%	1.5%	-3.7%
CCCOc1ccc(Oc2nc(NCC(C)C)nc(N3CCOCC3)n2)nn1	-6.6%	nt	0.7%	nt	nt	nt
c1ccc(CN2CCN(c3nc4ccccc4s3)CC2)cc1	nt	?	2.69µM*	0.708µM*	9.2µM*	1.41µM*
COc1ccc2ccccc2c1/C=N/NC(=O)c1ccccc1F	nt	nt	21.3µM*	-1.5%	-0.5%	2.1%
CC(=O)Nc1ccc(NC(=O)c2c(C)nn(-c3ccccc3)c2-n2cccc2)cc1	-10.9%	nt	-18.2%	nt	nt	nt
O=C(COC(=O)c1ccc(Br)c(S(=O)(=O)N2CCOCC2)c1)NC1CC1	nt	8.9%	nt	nt	-1.7%	nt
COCCNC(=O)c1cc(-c2cccs2)on1	16.8%	?	?	3.16µM*	14.6µM*	23.8%
O=Cc1ccc(Cl)cc1	4.2%	nt	nt	nt	nt	nt
C=CCNC(=O)c1ccc(-c2nc(-c3ccc(Cl)cc3Cl)cs2)cc1	4.47µM*	-0.7%	-4.7%	7.6%	2.0%	5.2%
Cc1cc(NC(=O)c2sccc2C)n(-c2cccc(Cl)c2)n1	-3.3%	4.2%	26.9µM*	3.1%	3.0%	2.1%
O=c1[nH]cnc2nn(-c3ccccc3)nc12	?	24.5%	21.3µM*	?	?	?
CCc1nc2c(sc3nc4c(cc32)COC(C)(C)C4)c(=O)n1CCN(CC)CC	-13.0%	10.0%	1.6%	-7.9%	4.4%	-3.6%
CN(C)c1ccc(/C=N/OC(=O)Nc2ccccc2Cl)cc1	nt	8.2%	23.9µM*	29.3%	9.6%	4.7%
C/C(=N/NC(=O)C(=O)N/N=C(/C)c1ccccc1)c1ccccc1	17.3%	4.2%	?	0.3%	8.2%	1.5%
CCOC(=O)c1ccc(NC(=O)Nc2ccon2)cc1	nt	?	19µM*	-8.9%	7.3µM*	16.3%
Cc1ccc(-n2ncc3c(=O)n(CC(=O)N4CCCCCC4)cnc32)cc1	-25.4%	6.0%	16.9µM*	3.1%	1.8%	1.6%
Cc1cc(Nc2nc3ccccc3c3nnc(C)n23)ccc1Br	nt	nt	-10.3%	nt	nt	nt
SMILES	SMN2 splice up	p53 reactivation	FLuc counter	Rab9 prom act	ELG1 genotoxic	NPC1 prom act
COc1ccc(CCNC(=O)c2cc3c(=O)n4cccc(C)c4nc3n2C)cc1	nt	nt	-1.0%	nt	nt	nt
O=C(NCCO)c1ccc(Cl)cc1	-13.5%[9.22 µM]	nt	nt	nt	nt	nt
Nc1nnc(SCC(=O)Nc2cccc(S(=O)(=O)N3CCCCC3)c2)s1	nt	-12.0%	-16.5%	-4.9%	-1.9%	1.5%
Brc1ccccc1-c1nc2c3ccccc3ncn2n1	nt	?	?	3.16µM*	13.3%	?
Cc1ccc(C(=O)COC(=O)c2ccccc2N2C(=O)C3C4CCC(C4)C3C2=O)cc1C (centres undefined)	-10.3%	4.4%	12µM*	12.3%	-0.9%	-3.2%
CCOc1ccc(/C=N/Nc2nc(C)cs2)c(O)c1	nt	?	3.79µM*	1.78µM*	16.2%	1.58µM*
CCCn1c(/C=C/c2ccccc2)nc2ccccc21	11.2µM*	28.8%	3.01µM*	1.78µM*	?	1.78µM*
NC(=S)Nc1nccc(-c2cccs2)n1	19.6%	0.5%	?	18.0%	9.5%	8.0%
CCOC(=O)c1ccccc1NC(=O)c1cc2c(=O)oc3ccc(C)cc3c2s1	3.8%	nt	0.1%	nt	nt	nt
COc1ccc(CCNC(=O)c2cccc(S(=O)(=O)N3CCCCCC3)c2)cc1	nt	-3.4%	-10.8%	-0.7%	-3.5%	8.9%
O=C(Cn1cnc2ccccc21)Nc1cccc(S(=O)(=O)N2CCCC2)c1	nt	5.6%	2.5%	-28.4%	0.4%	-19.8%
CCC(C(=O)OCC(=O)N(CCOC)c1c(N)n(Cc2ccccc2)c(=O)[nH]c1=O)c1ccccc1 (centres undefined)	nt	-1.7%	2.8%	1.1%	-0.6%	-2.3%
COc1ccc(C(=O)Nc2ccc(-c3nnn(CC(=O)N4CCN(C(=O)c5ccco5)CC4)n3)cc2)cc1	-13.2%	4.8%	13.5µM*	1.4%	-7.1%	1.5%
COc1ccc(-c2nc(CSCC(=O)N3CCN(c4ccccc4)CC3)c(C)o2)cc1	-8.6%	nt	-17.6%	nt	nt	nt
O=C(NNC(=O)c1cc(-c2ccc(Cl)cc2Cl)nc2ccccc12)Nc1ccccc1	-2.4%	7.0%	6.75µM*	-4.3%	3.0%	-5.6%
COc1ccc(-n2nc(C(=O)NCC(=O)N3CCN(c4ccccc4F)CC3)c3ccccc3c2=O)cc1OC	nt	1.7%	0.953µM*	28.4%	5.7%	?
CCc1ccc(N=C2NC(=O)/C(=C/c3ccc(OCC(=O)O)cc3)S2)cc1	nt	12.4%	6.01µM*	-11.3%	-1.0%	2.0%
Cc1ccc(NC(=O)c2ccsc2)cc1NS(C)(=O)=O	nt	-1.5%	-2.7%	-2.7%	2.2%	-5.3%
COc1ccccc1NC(=S)NNC(=O)c1ccccc1Br	5.01µM*	?	?	?	10.0%	22.3%
COc1ccccc1C(=O)OCC(=O)NC(=O)NC1CCCC1	nt	9.2%	2.7%	0.2%	0.2%	-0.1%
COc1ccccc1N1CCN(C(=O)CNC(=O)c2cn(-c3ccccc3OC)c(=O)c3ccccc23)CC1	9.0%	-1.3%	6.75µM*	22.2%	6.7%	7.4%
COc1cccc(/C=C/C(=O)c2cccc([N+](=O)[O-])c2)c1OC	-1.8%	-11.3%	10.7µM*	-7.2%	?	8.6%
CCOc1ccc(NC(=O)c2ccc(NC(=O)c3ccc(NC(N)=O)cc3)cc2)cc1	nt	0.7%	nt	nt	1.0%	nt
CCC(C(=O)Nc1ccccc1C(=O)OC)n1c(C)c2cnn(-c3ccccc3)c(=O)c2c1C (centres undefined)	-3.9%	nt	-1.5%	nt	nt	nt
